Compound activity as filed in PubChem.
Fluor 339 460 = intrinsic fluorescence of library compounds, ex339/em460 – biochemical, MLSMR library, data from DPM-DC assay, artefact control, profiling panel. compound autofluorescence, ex339/em460 nm, NADH buffer; active compounds read high; 1 = no-compound wells, NADH background. fluorescence fold increase at 10 µM. actives 5.5% (n = 65,000);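 active = at 10 µM, mean starting fluorescence two-fold or more over control wells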;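 note: signal is the first read of a kinetic run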
A340 absorber = absorbance at 340 nm; 65,000 tested, under 10 active; compound absorbance at 340 nm, fold over control; fold change at 10 µM;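 active = at 10 µM dose, initial 340 nm absorbance at least 2 fold that of control wells; inactive = change under 2 fold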;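 note: initial absorbance extrapolated from kinetic A340 decline of NADH oxidation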
MK inhibit = inhibitors of Streptococcus pneumoniae mevalonate kinase; purified MK, PK/LDH-coupled NADH absorbance 340 nm; inhibition, % at 10 µM; actives 0.48% (n = 65,000);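 active = ranked among the strongest by inhibition in the single 10 µM screen, a fixed top-ranked set picked for dose follow-up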
PMK inhibit = S. pneumoniae PMK inhibition | purified PMK, PK/LDH-coupled NADH absorbance 340 nm | inhibition, % at 10 µM | actives 0.49% (n = 65,000);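 active = top-ranked compounds by inhibition in the single 10 µM screen, taking a fixed number of the strongest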;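 note: 0% = full reaction with DMSO carrier and 100% = background rate without enzyme reaction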
DPM-DC inhibit = blocks S. pneumoniae diphosphomevalonate decarboxylase. purified DPM-DC, PK/LDH coupled NADH fluorescence. AID 556. actives 0.49% (n = 65,000). calls only at 10 µM;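 active = the 320 compounds with the highest percent inhibition in the single-dose primary screen, excluding strongly autofluorescent ones, cut at about 32% in these data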;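 note: kinetic rate of NADH fluorescence loss reporting ADP formed by the decarboxylase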
NADH coupling = blocks coupling enzymes of NAD/NADH assays. coupled PK/LDH NADH assays, four targets. IC50, µM (series often up to 10 µM), without a hit: at the highest dose inhibition. actives 0.02% (n = 65,000). AID 774;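 active = single-dose screening hits from any of four coupled enzyme assays that gave an IC50 when retested across doses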;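 note: the DPM-DC format reads NADH fluorescence rather than 340 nm absorbance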
* hit, by the source's call; i = inactive; . = not tested or not shown; + = active, no number. This is a sample that favours compounds with a hit; in the whole collection about 6.8% have one here.

SMILES	Fluor 339 460	A340 absorber	MK inhibit	PMK inhibit	DPM-DC inhibit	NADH coupling
COc1ccc(CCNC(=O)CSc2nnc(-c3ccc(F)cc3)o2)cc1OC	1.1	1	3	0	i	1%
O=C(NCCCN1CCOCC1)c1cc(-c2cccs2)on1	1.1	0.99	18	6	i	8%
COc1ccc2cnn(-c3ccccc3C)c(=O)c2c1OC	1.1	1	6	2	i	2%
Cc1cccc(N(CC(=O)NC2CCCCC2)C(=O)c2c(C)noc2C)c1	1.1	1	2	0	i	1%
C=CCNS(=O)(=O)c1ccc(OCC(=O)OCC)cc1	1.1	1	6	1	i	4%
CSc1ccc(-c2cc(=O)c3ccccc3o2)cc1	2.9*	1.1	0	14	.	3%
CCCCn1c(SCC(=O)Nc2cc(NC(=O)c3ccco3)ccc2C)nc2ccccc2c1=O	1.8	1.1	13	6	i	10%
CCOC(=O)c1cnn(-c2cc(C)c3ccccc3n2)c1N	1.1	1.4	11	7	i	6%
O=c1[nH]c2ccccc2cc1-c1noc(-c2cccnc2)n1	4.2*	1.1	8	6	.	7%
Cc1nc2ccc(C(=O)O)cc2c2c1CC(C)S2 (configuration not stated)	3*	1	9	3	.	2%
COC(=O)c1c(-c2ccc(F)cc2)csc1NC(=O)c1ccco1	2*	1.1	3	0	i	2%
COCCn1cc(C(=O)NCCCN2CCC(C)CC2)c2c3ccccc3n(C)c2c1=O	2.5*	1	0	15	+	8%
CCN(CC)c1cc(C)c2cc(NC(=O)CNC(C)=O)ccc2n1	2.2*	1.1	13	0	.	7%
CCOC(=O)C(OC(=O)c1sc(=S)n(C)c1C)C(C)=O (configuration not stated)	1.1	1.1	0	0	i	0%
O=C(NCc1ccccc1Cl)c1cnn2cccnc12	2.2*	1.1	8	9	i	10%
COc1ccc(-c2cc3nc4n(c(=O)c3s2)CCC4)cc1	3*	1	6	9	.	4%
Cc1cc(C)n(-c2nc(-n3nc(C)cc3C)c3c4c(sc3n2)COC(C)(C)C4)n1	1.3	1.1	11	0	i	7%
CCN(CC)c1nc2ccccc2n2cnnc12	1.1	1.1	3	18	+	18%
NC(=O)c1ccccc1N=Cc1ccccn1	5*	1	3	10	.	7%
CCCCCNC(=O)c1ccc2c(=O)n(CC3CCCO3)c(=O)[nH]c2c1 (configuration not stated)	2*	1.1	0	2	i	1%
CCc1c(C)sc(NC(=O)c2cccs2)c1C(=O)OC(C)C	2.1*	1.1	10	13	.	12%
Cc1cc2oc(=O)cc(Cn3ccnc3)c2cc1C	1.6	1	7	9	i	5%
N#Cc1nc(Cc2ccccc2)oc1N1CCC(Cc2ccccc2)CC1	1.1	1	1	0	i	0%
CCOC(=O)Cn1c(CN2CC(C)OC(C)C2)nc2c1c(=O)n(C)c(=O)n2C (configuration not stated)	1.1	1	8	13	i	7%
Cc1ccc(SCc2cc(=O)n3[nH]cnc3n2)cc1	1.1	1.1	0	2	i	1%
COc1ccc(OC)c(NC(=O)c2c(NC(=O)c3ccco3)sc3c2CCC3)c1	2.1*	1.1	10	4	i	9%
COc1cccc(OCCCCCN2CCOCC2)c1	1.1	1.1	3	0	i	1%
